Experimental data published in PubChem BioAssay.
The source made the active and inactive calls.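 Rule for the calls: active = inhibition at or above 50% at 10 µM; inactive = inhibition below 50%.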

Experiment: inhibitors of Sendai virus-induced IRF3 signaling, primary screen, TLR/RLR signaling modifier project, cell-based, Sendai virus stimulus, luciferase, 10K MLSCN set (AID 602276);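 note: firefly luciferase from ISG56 promoter only with Renilla not read in this screen; 0% = Sendai virus plus DMSO and 100% = medium plus DMSO without virus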
Conditions: HEK293 RL24 IRF3 luciferase reporter, at 10 µM, stronger effect = higher value

inhibition, inactive:
COc1cccc(N2CCN(Cc3nc(N)nc(Nc4ccccc4OC)n3)CC2)c1 19%
Cc1cc(C)cc(NC(=O)N2CCC(c3nc4ccccc4o3)CC2)c1 13.6%
O=C1CCC(=O)N1OCCCCOc1ccccc1 15.8%
Cc1cc(C)c2c(=O)[nH]c(=O)n(Cc3ccccc3)c2n1 16.5%
Cc1ccc(CNC(=O)C2CCCN(S(=O)(=O)c3cccnc3)C2)cc1 (stereo unspecified) -3.78%
COc1ccccc1OC(=O)c1ccc(SC)cc1OC -1.26%
COc1ccccc1OC(=O)c1ccc2nsnc2c1 9.79%
CCCCCCNC(=O)Cc1c(O)c2ccccc2[nH]c1=O 9.96%
CCCOc1nc(N)c(C#N)c(-c2ccccc2F)c1C#N 9.25%
CCOC(=O)c1cc(-c2ccc(Cl)s2)nc2c1c(C)nn2C 8.23%
COc1ccc(-n2c(SCC(=O)Nc3ccc(C(=O)O)cc3)nnc2-c2cccs2)cc1 0.267%
COC(=O)c1nc2n(n1)C(c1ccc(OC)c(OC)c1)C(C(=O)OC1CCCCC1)=C(C)N2 (stereo unspecified) 4.26%
O=C(NC12CC3CC(CC(C3)C1)C2)C1CCCN1C(=O)NC1CCCCC1 (stereo unspecified) -2.83%
O=C(Nc1cccc(C(F)(F)F)c1)c1cccnc1N1CCCC1 16.2%
COCCn1c(SCC(=O)Nc2nnc(C)s2)nnc1-c1ccncc1 18.4%
Cc1noc(C)c1S(=O)(=O)NCCN1CCN(c2ccccc2)CC1 12.9%
